# Screening results as filed in PubChem BioAssay.
# hgDAF12 agonist: H. glycines DAF-12 receptor agonists, primary screen, cell-based, luminescence, HEK293, GAL4 fusion, UAS-luciferase. Nuclear hormone receptor DAF-12 (Heterodera glycines), GAL4 fusion. HEK293 GAL4-hgDAF12 UAS-luciferase reporter, agonist luminescence; normalized to butyrate control. activation, % at 6.8 µM. actives 1.8% (n = 370,000);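 active means activation above a cutoff set at the mean of all screened compounds plus 3 SD, cut at about 10% in these data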
# ssDAF-12 act: S. stercoralis DAF-12 nuclear receptor activators, primary screen, cell-based, luminescence, HEK293, GRIP1 co-expression, lit1-tk-luc; activation, % at 6.8 µM; AID 652126, 2013; HEK293 ssDAF-12/GRIP1 lit1-tk-luc reporter; % of 3 µM dafachronic acid response; actives 1% (n = 370,000);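 active means activation above the mean over all tested compounds plus 3 SD, cut at about 0.9% in these data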
# DAX1 inh-1: DAX1 (NR0B1) inhibitors on StAR promoter, primary screen, cell-based, luminescence, SF-1 (NR5A1), full-length DAX-1. HEK293T StAR-luciferase reporter, SF-1/DAX-1 repression relief. inhibition, % at 6.8 µM. actives 1.1% (n = 370,000);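 active means inhibition above the mean over all tested compounds plus 3 SD, cut at about 3.6% in these data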;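 further: higher inhibition means more luminescence from relief of DAX-1 repression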
# DAX1 inh-2: DAX1 (NR0B1) inhibitors, primary screen, cell-based, HEK293, Gal4-DAX1, luciferase luminescence. Nuclear receptor subfamily 0 group B member 1 (Homo sapiens), P51843. HEK293 Gal4-DAX1 luciferase reporter. inhibition, % at 6.75 µM. actives 0.99% (n = 340,000);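 active means inhibition above the mean over all tested compounds plus 3 SD, cut at about 4.2% in these data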;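 further: inhibition shows as a rise in luminescence from relieved DAX1 repression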
# Target sequence (P51843 207-470 limits assumed): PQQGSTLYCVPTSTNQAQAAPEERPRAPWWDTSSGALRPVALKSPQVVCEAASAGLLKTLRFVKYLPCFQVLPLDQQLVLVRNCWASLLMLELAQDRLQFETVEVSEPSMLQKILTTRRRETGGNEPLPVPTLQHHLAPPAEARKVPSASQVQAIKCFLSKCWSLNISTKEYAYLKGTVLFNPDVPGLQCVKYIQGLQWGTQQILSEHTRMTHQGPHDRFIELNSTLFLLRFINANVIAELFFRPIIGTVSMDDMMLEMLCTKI
# hcDAF12 agonist: H. contortus DAF-12 nuclear receptor activators, primary screen, cell-based, luminescence, HEK293, lit1-tk-luc reporter; actives 1.4% (n = 370,000); AID 652067, 2013; HEK293 hcDAF-12 lit1-tk-luc reporter; 0% DMSO, 100% Δ7-dafachronic acid; activation, % at 6.8 µM;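 active means activation above the mean of all tested compounds plus 3 SD, cut at about 5.5% in these data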
# DAX1 inh confirm: DAX1 (NR0B1) inhibitors relieving SF-1 repression, confirmation, cell-based, luminescence, HEK293T, full-length DAX-1, SF-1 activated StAR promoter; shares compounds with DAX1 inh-1; HEK293T StAR-promoter luciferase reporter, SF-1/DAX-1 repression; inhibition, % at 6.8 µM; actives 87% (n = 2,400);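 active means inhibition above the average of every tested compound plus 3 SD, cut at about 3.8% in these data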
# SF1 AF2mut Luc: StAR reporter signal changes without DAX1, counter-screen for DAX1 inhibitor project, cell-based, luminescence, AF-2 mutant SF-1, transactivation; actives 78% (n = 2,400); shares compounds with DAX1 inh-1; inhibition, % at 6.8 µM; HEK293 StAR-luciferase, SF-1 AF2 mutant;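 active means inhibition above the mean of all tested compounds plus 3 SD, cut at about 3% in these data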
# LXRb hcDAF ctr: LXR agonists, Gal4 luciferase reporter, confirmation, counter-screen for hcDAF-12 agonist project, cell-based, luminescence, HEK293, H. contortus campaign. 3,400 tested, under 10 active. HEK293 Gal4-LXR tk-luc reporter, 24 h; normalized: DMSO 0%, positive control 100%. activation, % at 6.8 µM. shares compounds with hcDAF12 agonist;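 active means mean percent activation of the reporter above a cutoff set as the average over tested compounds plus their standard deviation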
# hcDAF12 conf: H. contortus DAF-12 receptor agonists, confirmation, cell-based, luminescence, HEK293, lit1-tk-luc, triplicate; shares compounds with hcDAF12 agonist; HEK293 hcDAF-12 lit1-tk-luc reporter; % of Δ7-dafachronic acid response; activation, % at 6.8 µM; actives 61% (n = 3,400); AID 743032, 2013;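 active means mean activation across triplicate tests above the threshold derived from the earlier primary screen, cut at about 5.5% in these data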
# hgDAF12 conf: H. glycines DAF-12 receptor agonists, confirmation, cell-based, luminescence, HEK293, GAL4-LBD fusion. activation, % at 6.8 µM. shares compounds with hgDAF12 agonist. actives 80% (n = 3,300). HEK293 GAL4-hgDAF12 luciferase reporter, agonist mode; percent of butyrate response. AID 743050, 2013;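 active means mean activation over triplicate wells above the hit cutoff derived from the earlier primary screen, cut at about 11% in these data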
# LXRb DAF12 ctr: LXR agonists, Gal4 luciferase reporter, confirmation, counter-screen for hgDAF-12 agonist project, cell-based, luminescence, HEK293, H. glycines campaign. activation, % at 6.8 µM. 3,300 tested, under 10 active. AID 743051, 2013. 24 h. shares compounds with hgDAF12 agonist;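 active means mean activation of the triplicate above a set limit carried over from the primary screen, none filed active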
# A number is an active result; - = inactive; . = no result shown. A selection: hits, their analogues and other compounds. The true share with any hit is near 4.1%.
SMILES,hgDAF12 agonist,ssDAF-12 act,DAX1 inh-1,DAX1 inh-2,hcDAF12 agonist,DAX1 inh confirm,SF1 AF2mut Luc,hgDAF12 conf,LXRb DAF12 ctr,others
Cc1ccc2nc(-c3ccc(NC(=O)CN4C(=O)c5ccccc5C4=O)cc3)sc2c1,19,2.2,5.4,-,14,15,7.4,16,-,LXRb hcDAF ctr=-;hcDAF12 conf=8.3
Cc1ccc(NC(=O)c2cc3ccccc3o2)nc1,19,1.5,16,-,14,17,9.9,19,-,LXRb hcDAF ctr=-;hcDAF12 conf=14
O=C(c1cc2c(ccc3ccccc32)o1)N1CCCCC1,18,1.2,15,-,6.8,15,8.7,14,-,LXRb hcDAF ctr=-;hcDAF12 conf=-
CCc1ccc(-c2ccc(SCC(=O)Nc3nnc(C)s3)nn2)cc1,20.6,-,6.0,-,7.6,10.1,7.8,16.1,-,LXRb hcDAF ctr=-;hcDAF12 conf=6.0
N#C/C(=N\Nc1ccc(Cl)cc1)C(=N)N1CCCCCC1,18,-,7.6,10,-,22,8.8,24,-,
Cc1ccc2nc(C)/c(=N\O)c(C)nc2c1,14.6,-,5.3,-,10.0,5.3,3.2,-,-,LXRb hcDAF ctr=-;hcDAF12 conf=-
COc1cccc(CC2(CO)CCCN(Cc3ccc(CO)o3)C2)c1 (configuration not stated),-,-,-,-,-,.,.,.,.,
COc1cccc(N2CC(C(=O)Nc3nnc(SCC(=O)Nc4ccc(NC(C)=O)cc4)s3)CC2=O)c1 (configuration not stated),-,-,-,-,-,.,.,.,.,
COc1nc(C)ccc1-c1noc(-c2ccco2)n1,15,-,5.0,-,7.8,12,5.4,15,-,LXRb hcDAF ctr=-;hcDAF12 conf=6.6
O=C(NCCS(=O)(=O)NCCCc1ccccc1)c1ccccc1,-,-,-,-,-,.,.,.,.,
Cc1ccsc1/C=N/NC(=O)Nc1ccccc1,16.5,1.1,5.8,5.2,-,11.3,6.9,17.2,-,
O=C(Nc1ccc2ccccc2c1)c1cc(F)c(F)cc1Cl,-,-,-,-,-,.,.,.,.,
O=C(NCCc1ccccn1)c1ccc(OC(F)F)cc1,15.8,-,5.4,-,-,9.3,3.8,14.9,-,
CCCCn1nnnc1C1c2ccccc2OCC(=O)N1Cc1ccc2c(c1)OCO2 (configuration not stated),-,-,-,.,-,.,.,.,.,
C=CCNc1nc(-c2cc3ccccc3o2)cs1,18.4,1.5,6.5,-,9.1,14.2,4.1,17.8,-,LXRb hcDAF ctr=-;hcDAF12 conf=8.3
C/C(=N\NC(=O)c1ccccn1)c1ccc(C(=O)O)s1,22,-,5.2,.,-,-,-,11,-,
O=C(CNC(=O)c1cccs1)Nc1ccc2c(c1)OCCO2,17.3,-,12.3,-,-,8.0,4.0,16.3,-,
Clc1ccc(OCc2cn3ccccc3n2)c2ncccc12,-,-,-,-,-,.,.,.,.,
COc1ccc2cc3cc(C(=O)N4CCCC(C)C4)oc3nc2c1 (configuration not stated),13.5,-,7.4,-,-,11.9,8.9,16.1,-,
O=C(Cn1cncn1)N/N=C/c1ccccc1O,-,-,-,-,-,.,.,.,.,
CCNC(=O)N1CCN(c2ccc(N3CCN(Cc4ccccc4)[C@H](C)C3)c(C)c2)[C@@H](C)C1,-,-,-,.,-,.,.,.,.,
COC(=O)Cc1c(O)ccn(CCc2c[nH]c3ccccc23)c1=O,-,-,-,-,-,.,.,.,.,
CCCCCCCCN1C(=O)[C@@H](CC(=O)NCc2cccs2)C[C@@]2(C(=O)OC)C1=C[C@H](C(C)(C)C)O[C@@H]2C,-,-,-,.,-,.,.,.,.,
O=C(Nc1nc2ccccc2[nH]1)C1CCCC1,15,-,4.9,-,-,6.5,5.7,13,-,
Cc1ccc(NC(=S)NC(=O)C2CCCCC2)c(Br)c1,18,-,9.8,-,6.3,7.8,7.2,15,-,
SMILES,hgDAF12 agonist,ssDAF-12 act,DAX1 inh-1,DAX1 inh-2,hcDAF12 agonist,DAX1 inh confirm,SF1 AF2mut Luc,hgDAF12 conf,LXRb DAF12 ctr,others
COc1cccc(NC(=O)COC(=O)c2c(F)cccc2F)c1,-,-,-,-,-,.,.,.,.,
O=C(Nc1ccc(F)cc1)/C(Cl)=C/c1ccccc1,25,2.2,4.6,9.9,-,13,10,20,-,
Cc1ccc2nc(-c3ccc(NC(=O)CSc4nc(N)cc(=O)[nH]4)cc3)sc2c1,25,-,4.8,4.5,-,7.3,4.0,18,-,
Cc1ccnc(NC(=O)c2ccc3c(c2)OCO3)c1,18,-,4.9,-,6.3,7.0,3.7,11,-,
COc1ccc(-c2noc(C3CCCN(C(=O)Nc4ccc(Cl)cc4)C3)n2)cc1 (configuration not stated),-,-,-,.,-,.,.,.,.,
CSc1nc(N)nc2c1ncn2CC(=O)N[C@H](CO)Cc1c[nH]c2ccccc12,-,-,-,-,-,.,.,.,.,
O=C(NC1CCCCC1)O[C@H]1CC[C@@]23CCCN2C(=O)CCC[C@H]3C1,-,-,.,.,-,.,.,.,.,
